Screen size: about 280,000 compounds; about 820 (0.29%) were called active. Entries that show only a call come without a potency. Not shown: some 1% with an inconclusive outcome. Calls follow the shape of the dose curve; as a rule, active = well fitted curve in either direction with a large enough effect; inconclusive = small, poorly fitted or top-dose-only effect; inactive = flat fitted curve, though single readings scatter. Only a selection was taken, and actives are over-represented in it overall.
Test: Total Fluorescence Counterscreen for Inhibitors of the Interaction of Thyroid Hormone Receptor and Steroid Receptor Coregulator 2
Conditions: TRb/SRC2 Texas Red total fluorescence interference; series mostly up to 106 µM
Outline: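 Human TRβ ligand-binding domain (0.6 uM) and Texas Red SRC2 peptide (20 nM) in Tris buffer with 1 uM T3 and 5% DMSO were incubated with pinned compound for 5 hr at ambient temperature. Total fluorescence was computed as S + 2P (555/632 nm).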
For `COC(=O)c1ccc(CSc2nncn2N)cc1`, the Potency was “inactive”.
In the case of `CCn1c(=O)cc(OCC(=O)Nc2cc(Cl)c(OC)cc2OC)c2ccccc21`, the Potency is reported as “inactive”.
With `O=C(Cn1c(=O)n(Cc2cccs2)c(=O)c2cccnc21)Nc1ccc(F)cc1` the Potency was “inactive”.
For `Cc1cccc(CSc2nc3ccncc3n2CC(=O)N(C)C2CCCCC2)c1`, the Potency was “inactive”.
In the case of `COc1c(O)c2c(=O)cc(OC)c3c4c(OC)cc(=O)c5c(O)c(OC)c6c(c(c1C[C@@](C)(O)[C@H]6C(C)=O)c23)c54`, the Potency is reported as 44.7 µM [fluorescent] (active).
For `O=C(NCC(c1ccc2c(c1)OCO2)N1CCN(c2ccccc2)CC1)C(=O)Nc1ccccc1F` (stereo unspecified), the Potency was “inactive”.
For `Clc1nc(Cl)c(Cl)c(Cl)c1Cl`, the Potency was “inactive”.
With `CCOc1ccccc1NC(=O)Cn1c(=O)n(-c2cccc(C)c2)c(=O)c2c1c1cc(OC)ccc1n2C` the Potency was “inactive”.
In the case of `CCOC(=O)c1ccc2c(c1)N(Cc1cccc(OC)c1)C(=O)c1ccccc1S2(=O)=O`, the Potency is reported as “inactive”.
For `O=C(CCSCc1ccccc1F)N1CCN(c2ccc(Cl)cc2)CC1`, the Potency was “inactive”.
In the case of `Cn1c2ccccc2c(=O)c2c(O)cccc21`, the Potency is reported as “inactive”.
In the case of `Cc1ccc(C)c(N2CCN(S(=O)(=O)c3ccc4c(c3)C(C(C)C)C(=O)N4)CC2)c1` (stereo unspecified), the Potency is reported as “inactive”.
With `Cc1oc2ccc(O)c(CN3CCC(C)CC3)c2c1C(=O)Nc1ccccc1` the Potency was “inactive”.
In the case of `COc1ccc2c(CN3CCN(S(=O)(=O)c4cccs4)CC3)cc(=O)oc2c1`, the Potency is reported as “inactive”.
In the case of `COCCOC(=O)c1sc(=S)n(CCOC)c1N`, the Potency is reported as 50.1 µM [fluorescent] (active).
For `Cc1ccc(Cn2c(CNC(=O)Cc3cccc(C)c3)nc3cccnc32)cc1`, the Potency was “inactive”.
For `CCCCCCCCCCCCCCCC`, the Potency was “inactive”.
In the case of `CCOc1cc(NC(=S)NCCCOC)c(OCC)cc1NC(=O)c1ccco1`, the Potency is reported as 7940 µM [quencher] (active).
With `CCCOc1ccc(N/C=C/C(=O)C(C)(C)C)cc1` the Potency was “inactive”.
For `Cc1ccc(Cl)cc1N(C)C(=O)Cn1nc(Cc2cccnc2)c2ccccc2c1=O`, the Potency was “inactive”.
With `COC(=O)c1cc(NC(=O)c2sc3ccccc3c2Cl)cc(C(=O)OC)c1` the Potency was “inactive”.
For `Cc1nn(-c2ccc(F)cc2)c(-n2cccc2)c1C(=O)N1CCN(c2ccccc2)CC1`, the Potency was “inactive”.
In the case of `CCn1c2ccccc2c2cc(NC(=O)COc3ccc(C)cc3C)ccc21`, the Potency is reported as “inactive”.
With `O=C(NCc1cccnc1)C(=O)NCC(c1cccnc1)N1CCN(c2ccccc2)CC1` (stereo unspecified) the Potency was “inactive”.
In the case of `Cc1ccccc1OCCSc1nc2ccc(NC(=O)c3ccco3)cc2s1`, the Potency is reported as “inactive”.
With `Cc1ccccc1CNC(=O)CCc1cn(Cc2ccccc2C)c2ccccc12` the Potency was “inactive”.
In the case of `CCCCNC(=O)CCNC(=O)c1ccc(C(C)(C)C)cc1`, the Potency is reported as “inactive”.
For `O=C(/C=C/Nc1ccccc1OC(F)(F)F)C(F)(F)F`, the Potency was “inactive”.
With `CC(=O)N1CCCc2cc(S(=O)(=O)N3CCC(C(=O)NCc4ccc(F)cc4)CC3)ccc21` the Potency was “inactive”.
With `CCN(CC)c1nn2c(=O)c(C(=O)NCCc3ccccc3)cnc2s1` the Potency was “inactive”.
For `Cc1ccc(S(=O)(=O)n2nc(-c3ccc(Cl)cc3)nc2NCc2ccccc2)cc1`, the Potency was 1000 µM [quencher] (active).
In the case of `CCc1c(C(=O)O)c(=O)cnn1-c1ccc(Cl)cc1`, the Potency is reported as “inactive”.
In the case of `CC1CCN(S(=O)(=O)c2ccc3c(c2)N(CC(=O)NCc2ccccc2Cl)C(=O)CO3)CC1`, the Potency is reported as “inactive”.
For `O=c1cc(-c2ccc(O)c(O)c2)oc2cccc(O)c12`, the Potency was “inactive”.
With `Cn1c(SCC(=O)N2CCCc3ccccc32)ncc(C(=O)Nc2ccc(F)cc2)c1=O` the Potency was “inactive”.
In the case of `Cc1c(-c2nc(-c3ccc4c(c3)OCO4)no2)nnn1-c1ccc(Br)cc1F`, the Potency is reported as “inactive”.

Reference: PubChem BioAssay AID1479 (National Center for Advancing Translational Sciences (NCATS), 2009)
Potency is read from the fitted curve at half-maximal effect; tags tell the direction and shape of the fitted curve or compound fluorescence and quenching.
